Screens from PubChem BioAssay.
HT1080-NT tox – qHTS for induction of synthetic lethality in tumor cells producing 2HG: qHTS for the HT-1080-NT fibrosarcoma cell line; HT-1080-NT fibrosarcoma viability, CellTiter-Glo ATP luminescence, 48 h; Potency, µM (doses to about 46.1 µM), for inactives: top-dose activity, negative = less viability, usual class: cytotoxic; 360,000 compounds, 1.6% hits; AID 686970, 2013;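 also: NT is the 2HG producing partner of a matched IDH1 knockdown line; potency is read from the fitted curve at half-maximal effect; 0% = DMSO-treated cells and -100% = media-only wells without cells; nearly all actives have a fitted effect of over 55% in size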
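Read-out is CellTiter-Glo luminescence after 10 minutes at room temperature, following 48 hours' compound treatment of HT-1080-NT cells (750 cells/well, RPMI, 5% FBS, 37 degrees C).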
IL1B secr inh – qHTS for Inhibitors of Inflammasome Signaling: IL-1-beta AlphaLISA Primary Screen. THP-1 LPS/ATP IL-1B secretion, AlphaLISA, 16 h; hits give low values. activity change, % at 57.5 µM. 360,000 compounds, 4.7% hits. AID 743279, 2014; in the data active = activity change below about -50%; inconclusive = mostly about -30% to -49%
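Secreted IL-1B measured by AlphaLISA bead assay after 16 h compound exposure of THP-1 cells; compounds (final up to 57.5 uM) added 1 h before LPS (250 ng/mL) and ATP (1.25 mM) stimulation; lower signal means less secretion.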
HT1080 IDH1KD tx – qHTS for induction of synthetic lethality in tumor cells producing 2HG: qHTS for the HT-1080-IDH1KD cell line | HT-1080 IDH1 knockdown viability, ATP luminescence, 48 h | Potency, µM (titrated, usually from 46.1 µM), for inactives: at the highest dose activity, negative = toxicity, actives largely listed as cytotoxic | 360,000 compounds, 2% hits;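 also: potency is read from the fitted curve at half-maximal effect; 0% = DMSO wells and -100% = cell-free medium wells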
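IDH1KD HT-1080 cells, 750/well, RPMI + 5% FBS; compound pinned after 2 h settling; 48 h, 37 °C; CellTiter-Glo luminescence; % activity normalised to DMSO and no-cell wells; curves fitted, classed by r2 and efficacy.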
12-LOX inh – Primary qHTS assay for inhibitors of human arachidonate 12S-lipoxygenase (ALOX12): Round 2. Polyunsaturated fatty acid lipoxygenase ALOX12 (Homo sapiens), P18054. purified 12hLO, xylenol orange hydroperoxide absorbance. Potency, µM (top dose mostly 108 µM), for the others: at the top dose activity change, negative = inhibition, most hits filed as inhibitors. 580,000 compounds, 1.1% hits. AID 1671190, 2021; also: potency is read from the fitted curve at half-maximal effect
Target sequence (P18054 whole entry, looked up): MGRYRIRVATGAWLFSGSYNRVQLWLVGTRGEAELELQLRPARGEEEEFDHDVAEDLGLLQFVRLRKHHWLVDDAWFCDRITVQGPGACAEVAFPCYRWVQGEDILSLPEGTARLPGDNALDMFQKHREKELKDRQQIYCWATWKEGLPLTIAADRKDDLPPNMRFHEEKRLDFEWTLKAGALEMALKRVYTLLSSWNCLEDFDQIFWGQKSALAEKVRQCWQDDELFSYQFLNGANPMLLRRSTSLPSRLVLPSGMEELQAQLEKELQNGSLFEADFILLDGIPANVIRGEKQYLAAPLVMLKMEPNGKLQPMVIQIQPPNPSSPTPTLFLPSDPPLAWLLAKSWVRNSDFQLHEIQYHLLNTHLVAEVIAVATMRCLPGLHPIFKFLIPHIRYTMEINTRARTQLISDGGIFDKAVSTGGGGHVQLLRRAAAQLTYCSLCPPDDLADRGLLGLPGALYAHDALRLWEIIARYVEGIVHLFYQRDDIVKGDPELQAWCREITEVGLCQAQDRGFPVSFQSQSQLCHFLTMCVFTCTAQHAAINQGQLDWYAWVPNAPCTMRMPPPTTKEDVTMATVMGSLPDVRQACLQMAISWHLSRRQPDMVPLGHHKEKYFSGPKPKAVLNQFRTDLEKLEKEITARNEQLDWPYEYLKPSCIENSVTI
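Purified human 12hLO (150 nM final) in 25 mM Hepes, 0.01% Triton X-100, pH 7.0 was preincubated 15 min at room temperature with compound. Then 40 uM arachidonic acid was added, 30 min. Hydroperoxide was read by Fe-XO absorbance ratio 573/405 nm.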
TDP1 cell CPT – qHTS for Inhibitors of human tyrosyl-DNA phosphodiesterase 1 (TDP1): qHTS in cells in presence of CPT; chicken DT40 Tdp1-/-;hTDP1 cells + 20 nM CPT, ATP luminescence, 48 h; Potency, µM (top dose mostly 46.2 µM), inactives show top-dose activity change, negative = growth inhibition, hits mostly inhibitors; 420,000 compounds, 12% hits; also: potency is read from the fitted curve at half-maximal effect; nearly all actives have a fitted effect of over 55% in size
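Chicken DT40 Tdp1-/- cells stably complemented with human TDP1 were seeded at 400 cells/well in medium containing 20 nM camptothecin, exposed to pin-transferred compounds, and grown at 37 °C for at least 48 hr. Viability was read as ATP luminescence.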
DT40 TDP1 no CPT – qHTS for Inhibitors of human tyrosyl-DNA phosphodiesterase 1 (TDP1): qHTS in cells in absence of CPT. DT40 Tdp1-/- hTDP1 cells, no CPT, ATP luminescence, 48 h. Potency, µM (titrated, usually from 46.2 µM), for the others: at the highest dose activity change, negative = growth inhibition, actives largely listed as inhibitors. 420,000 compounds, 15% hits. AID 686978, 2013; also: potency is read from the fitted curve at half-maximal effect; nearly all actives have a fitted effect of over 55% in size
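Growth of hTDP1-complemented DT40 Tdp1-knockout cells is measured by ATP luminescence after at least 48 hr compound exposure at 37 °C, with DMSO substituting for the 20 nM CPT used in the parallel screen.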
Starred values were filed as active, the others as inactive; ? = inconclusive; nt = no result given; [ ] = another dose, or the depositor's remark. Shown is part of a subset that was picked to be rich in hits. Unless noted, calls follow the shape of the dose curve; as a rule, active = well fitted curve in the direction sought with a large enough effect; inconclusive = small, poorly fitted or top-dose-only effect, or another doubt; inactive = no such curve, though single readings can be large; an effect the other way counts as inactive or inconclusive. Unless noted, % is scaled to controls: 0 for no effect and ±100 for the full control effect.

SMILES	HT1080-NT tox	IL1B secr inh	HT1080 IDH1KD tx	12-LOX inh	TDP1 cell CPT	DT40 TDP1 no CPT
Cc1ccc(N2CCC3(CCCN3Cc3ccc4nsnc4c3)CC2)nn1	nt	nt	nt	52%	nt	nt
O=C1NC[C@@H](c2ccccc2)OC(=O)[C@H](Cc2ccc(F)cc2)C/C=C\C[C@@H]1CC(=O)N(CCO)Cc1ccccc1	-28%	?	?	-4%	?	23µM*
COc1ccc(NC(=O)c2cc(C3CCCCN3C(=O)Cc3ccc(N(C)C)cc3)on2)c(C)c1 (stereo not drawn)	-14%	-5	-2%	6%	21µM*	?
O=C(N/N=C(\Cc1ncc[nH]1)c1ccccc1)c1ccncc1	-27%	59	4.1µM*	2%	4.6µM*	4.6µM*
CCOC(=O)c1cccc(NS(=O)(=O)c2c(C)nc3sc(C)cn3c2=O)c1	nt	nt	nt	-17%	13µM*	23µM*
Cc1cc(C(=O)CCl)c(C)n1-c1ccon1	-28%	-95*	21µM*	-14%	2.3µM*	2.9µM*
CC(C)=CCC/C(C)=C/CNC(=O)C[C@H]1C[C@H](C(=O)N2CCOCC2)[C@@]2(C)c3[nH]c4cc(-c5ccco5)ccc4c3CCN2C1=O	?	?	?	nt	21µM*	13µM*
COCc1ccc(CN[C@H]2C[C@@H](Cc3cc(CCO)on3)C2(C)C)o1	nt	nt	nt	6%[176 µM]	nt	nt
COc1ccccc1CNC(=O)Cn1c(=O)oc2cc(S(=O)(=O)N3CCCC3)ccc21	3%	1	-2%	-3%	13µM*	29µM*
O=C1NC[C@H](CCCCN2C[C@H](Cc3ccccc3)N(CCC3CCCCC3)C(=O)C2=O)N(CCc2ccccc2)C1=O	18%	-72*	7%	49%	?	?
Cc1c(C(=O)NCc2nnc3n2CCCCC3)oc2ccccc12	nt	nt	nt	7%	nt	nt
O=C1C2C3C=CC(C3=C(c3ccccc3)c3ccccc3)C2C(=O)N1Cc1ccccc1 (stereo not drawn)	-14%	0	?	388%	?	18µM*
Cc1ccc(S(=O)(=O)N2CCN(c3ncnc4c3cnn4-c3ccccc3)CC2)cc1	8%	-2	9%	29%	-1%	-17%
Cc1ccc(NC(=O)C(C)N2CCCc3ccccc32)cc1S(=O)(=O)N1CCOCC1 (stereo not drawn)	-1%	-7	-5%	?	-88%	6.5µM*
Cc1cc(C)n(-c2cc(C(C)(C)C)nc3c(-c4ccccc4)cnn23)n1	?	nt	?	-2%	-21%	?
COc1ccc(/C=C(/C#N)C(=O)Nc2cccc3ncccc23)cc1OC	nt	nt	nt	16µM*	nt	nt
O=C(c1cccc(Cl)c1)N1CCC(c2nn(-c3ccccc3)c(=O)[nH]2)CC1	nt	nt	nt	-13%	nt	nt
O=C(CSc1ccc(Br)cc1)N1CCN(S(=O)(=O)c2ccccc2)CC1	-1%	-9	-7%	0%	2%	-27%
Cc1ccc(C(=O)N(Cc2ccco2)C2CC2)cc1F	nt	nt	nt	5%	nt	nt
Cc1nc(Nc2ccc(NC(=O)c3cccs3)cc2)cc(N2CCCCC2)n1	nt	nt	nt	-13%	nt	nt
Cc1ccc(S(=O)(=O)N(C)C)cc1NC(=O)COC(=O)/C=C/c1ccc2ccccc2n1	-2%	-106*	?	-22%	?	?
CCN=c1scc(-c2ccc(F)cc2)n1/N=C/c1ccccn1	-2%	-51*	?	208%	?	16µM*
CCCC(=O)Nc1c2c(nc3ccccc13)N(c1ccccc1)CC2	?	0	26µM*	nt	?	?
Cc1oc2ncn(C)c(=O)c2c1C(=O)NC(C)c1ccccc1 (stereo not drawn)	nt	nt	nt	-5%	-19%	-29%
O=C(c1cc(F)ccc1Br)N1CCC(n2c(=O)[nH]c3ccccc32)CC1	nt	nt	nt	-6%	nt	nt
SMILES	HT1080-NT tox	IL1B secr inh	HT1080 IDH1KD tx	12-LOX inh	TDP1 cell CPT	DT40 TDP1 no CPT
COc1ccc(Cc2nnc(SCC(=O)Nc3ccc(F)cc3)n2C)cc1	nt	nt	nt	2%	nt	nt
N#Cc1c(C2CCNCC2)cc(-c2c(O)cccc2OCC2CC2)nc1N	nt	nt	nt	-5%[57.4 µM]	nt	nt
COc1cccc(-n2nnnc2SCC(=O)Nc2ccc(NC(C)=O)cc2)c1	-17%	6	-5%	-6%	?	23µM*
Cc1c(-c2nc(-c3cccnc3)no2)cccc1[N+](=O)[O-]	-25%	19	-25%	-2%	18µM*	18µM*
COCOCCn1cc(CN2CCS(=O)(=O)N(Cc3ccc(-c4ccc(Cl)nc4)cc3)C(CC(C)C)C2=O)nn1 (stereo not drawn)	-26%	-7	2%	-21%	?	?
COc1ccc(NCC(=O)N/N=C/c2cc([N+](=O)[O-])ccc2N2CCCC2)cc1	-11%	?	-30%	-8%	21µM*	?
COC(=O)c1ccc2c(=O)[nH]c(CN(C)CC(=O)Nc3cccc(F)c3)nc2c1	nt	nt	nt	30%	nt	nt
COc1cc(Cl)ccc1NC(=S)N(CCCN1CCOCC1)Cc1cn(C)c2ccccc12	?	?	?	2%	16µM*	21µM*
CC1CCCC(C(=O)O)N1 (stereo not drawn)	nt	nt	nt	-35%	nt	nt
COCCN(Cc1nc(-c2ccc(-c3ccccc3)cc2)oc1C)C(C)C	-13%	13	-7%	71%	15µM*	21µM*
Cc1nc2ccccc2nc1SCC(=O)N1CCCCC1	nt	nt	nt	-2%	nt	nt
Cc1noc(C)c1S(=O)(=O)N1CCCC(Cc2nncn2CC2CC2)C1 (stereo not drawn)	nt	nt	nt	19%	nt	nt
COc1cccc(NC(=O)NC[C@H]2O[C@@H](CC(=O)N3CCN(c4ccc(F)cc4)CC3)[C@H](O)[C@@H]2O)c1	nt	nt	nt	1%	nt	nt
Cn1c(=N)n(CC(O)c2cccc3ccccc23)c2ccccc21 (stereo not drawn)	23µM*	?	-9%[9.24 µM]	15%	15µM*	13µM*
OC(CN1CCCCC1)Cn1c(C(F)(F)F)nc2ccccc21 (stereo not drawn)	14%	8	16%	50%	-1%	12%
Cc1ncsc1C(=O)NC(C)c1ccc(Cl)s1 (stereo not drawn)	nt	nt	nt	0%	nt	nt
Cn1c(CNc2cccc(Br)c2)c(C#N)c2ccccc21	nt	nt	nt	-9%	nt	nt
